Values joined by “and” are separate entries in the source; they are usually repeats but may differ in a detail not shown here. Identical values can stand only once. Screen size: about 5,500 compounds; about 2,000 (36%) were called active. Another 18% or so got no clear call; they are omitted. Rule as the data show it: active = normalized growth mostly below about 0.91 (no sharp cut-off); inconclusive = no clear call, values can overlap the other calls; inactive = mostly above about 0.92. The list shows a part of the results.
Assay: chemical genetic growth profiling, strain panel (AID 1159580);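 also: tested at 20 µM; growth read once vehicle control cultures reached saturation at 30 °C; 1 = growth at the plate median or of vehicle wells; lower values mean less growth of the strain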
Details: S. cerevisiae deletion strains, growth OD

Measured: normalized growth

O=c1ccc2ccccc2o1
inactive: locus YAL013W, strain DEP1, stronger effect = lower value 1.02 | locus YAL021C, strain ccr4, stronger effect = lower value 1.01 | locus YAL026C, strain drs2, stronger effect = lower value 0.993 | locus YAL030W, strain snc1, stronger effect = lower value 0.99 | locus YBL061C, strain skt5, stronger effect = lower value 0.988 | locus YBR009C, strain hhf1, stronger effect = lower value 0.939 | locus YBR021W, strain FUR4, stronger effect = lower value 1 | locus YBR023C, strain chs3, stronger effect = lower value 0.996 | locus YBR171W, strain sec66, stronger effect = lower value 0.974 | locus YBR229C, strain ROT2, stronger effect = lower value 1.02 | locus YBR231C, strain swc5, stronger effect = lower value 0.964 | locus YBR279W, strain paf1, stronger effect = lower value 0.999 | locus YCL011C, strain gbp2, stronger effect = lower value 0.993 | locus YCL016C, strain dcc1, stronger effect = lower value 1.03 | locus YCL029C, strain bik1, stronger effect = lower value 0.992 | locus YCL069W, strain vba3, stronger effect = lower value 0.98 | locus YCR088W, strain abp1, stronger effect = lower value 0.982 | locus YDL005C, strain med2, stronger effect = lower value 0.976 | locus YDL035C, strain GPR1, stronger effect = lower value 1.01 | locus YDL040C, strain nat1, stronger effect = lower value 0.984 | locus YDL074C, strain BRE1, stronger effect = lower value 1.01 | locus YDL101C, strain DUN1, stronger effect = lower value 1.03 | locus YDL134C, strain PPH21, stronger effect = lower value 1.03 | locus YDL185W, strain tfp1, stronger effect = lower value 0.982 | locus YDL192W, strain arf1, stronger effect = lower value 0.988 | locus YDR001C, strain nth1, stronger effect = lower value 0.978 | locus YDR069C, strain doa4, stronger effect = lower value 0.987 | locus YDR101C, strain arx1, stronger effect = lower value 0.968 | locus YDR137W, strain rgp1, stronger effect = lower value 0.968 | locus YDR150W, strain NUM1, stronger effect = lower value 1 | locus YDR159W, strain sac3, stronger effect = lower value 0.945 | locus YDR162C, strain NBP2, stronger effect = lower value 1.04 | locus YDR195W, strain ref2 0.991 | locus YDR297W, strain sur2, stronger effect = lower value 0.973 | locus YDR318W, strain mcm21, stronger effect = lower value 1.01 | locus YDR334W, strain swr1, stronger effect = lower value 0.926 | locus YDR335W, strain msn5, stronger effect = lower value 0.985 | locus YDR388W, stronger effect = lower value 0.988 | locus YDR392W, strain spt3, stronger effect = lower value 0.956 | locus YDR502C, strain sam2, stronger effect = lower value 0.963 | locus YEL003W, strain gim4, stronger effect = lower value 0.957 | locus YEL037C, strain rad23, stronger effect = lower value 0.977 | locus YEL061C, strain CIN8 (second series), stronger effect = lower value 0.954 | locus YEL061C, strain CIN8, stronger effect = lower value 1.01 | locus YER015W, strain faa2, stronger effect = lower value 0.991 | locus YER016W, strain bim1, stronger effect = lower value 0.986 | locus YER110C, stronger effect = lower value 0.989 | locus YER111C, strain swi4, stronger effect = lower value 0.982 | locus YER155C, strain BEM2 (second series), stronger effect = lower value 0.937 | locus YER155C, strain BEM2, stronger effect = lower value 1.02 | locus YER167W, strain BCK2, stronger effect = lower value 1.02 | locus YFR010W, strain ubp6, stronger effect = lower value 0.93 | locus YGL078C, strain dbp3, stronger effect = lower value 0.992 | locus YGL086W, strain mad1, stronger effect = lower value 0.981 | locus YGL167C, strain pmr1, stronger effect = lower value 0.972 | locus YGL173C, strain kem1, stronger effect = lower value 0.973 | locus YGL227W, strain vid30, stronger effect = lower value 0.969 | locus YGL240W, strain doc1, stronger effect = lower value 0.958 | locus YGL248W, strain PDE1, stronger effect = lower value 1.04 | locus YGL253W, strain hxk2, stronger effect = lower value 1.01 | locus YGR135W, strain pre9, stronger effect = lower value 0.988 | locus YGR252W, strain gcn5, stronger effect = lower value 1.02 | locus YHR013C, strain ard1, stronger effect = lower value 1.05 | locus YHR027C, strain rpn1, stronger effect = lower value 0.975 | locus YHR030C, strain SLT2, stronger effect = lower value 1.02 and 0.992 | locus YHR079C, strain IRE1 (second series), stronger effect = lower value 0.999 | locus YHR079C, strain IRE1, stronger effect = lower value 0.957 | locus YHR094C, strain hxt1, stronger effect = lower value 0.989 | locus YHR129C, strain ARP1, stronger effect = lower value 1.02 | locus YHR142W, strain chs7, stronger effect = lower value 1.03 | locus YHR200W, strain rpn10, stronger effect = lower value 0.978 | locus YIL066C, strain RNR3, stronger effect = lower value 1.02 | locus YIL073C, strain SPO22, stronger effect = lower value 0.985 | locus YIL125W, strain kgd1, stronger effect = lower value 1.01 | locus YIR030C, strain dcg1, stronger effect = lower value 0.992 | locus YJL092W, strain hpr5, stronger effect = lower value 0.996 | locus YJL095W, strain BCK1 (second series), stronger effect = lower value 0.978 | locus YJL095W, strain BCK1, stronger effect = lower value 1.06 and 0.982 | locus YJL115W, strain asf1, stronger effect = lower value 0.972 | locus YJL129C, strain trk1, stronger effect = lower value 0.985 | locus YJL134W, strain LCB3, stronger effect = lower value 1.01 | locus YJL154C, strain vps35, stronger effect = lower value 0.978 | locus YJL164C, strain tpk1, stronger effect = lower value 0.977 | locus YJL166W, strain qcr8, stronger effect = lower value 0.956 | locus YJL168C, strain set2, stronger effect = lower value 0.995 | locus YJL187C, strain SWE1 (second series), stronger effect = lower value 1.02 | locus YJL187C, strain SWE1, stronger effect = lower value 0.982 | locus YJR043C, strain POL32, stronger effect = lower value 1.02 | locus YJR066W, strain TOR1, stronger effect = lower value 0.945 | locus YKL009W, strain mrt4, stronger effect = lower value 1.12 | locus YKL068W, stronger effect = lower value 1.01 | locus YKL085W, strain MDH1 (second series), stronger effect = lower value 1.01 | locus YKL085W, strain MDH1, stronger effect = lower value 1.01 | locus YKL160W, strain elf1, stronger effect = lower value 1.02 | locus YKL190W, strain CNB1, stronger effect = lower value 1.02 | locus YKR001C, strain vps1, stronger effect = lower value 0.979 | locus YKR026C, strain gcn3, stronger effect = lower value 0.972 | locus YKR091W, strain srl3, stronger effect = lower value 0.983 | locus YLL001W, strain dnm1, stronger effect = lower value 0.981 | locus YLL026W, stronger effect = lower value 0.99 | locus YLL041C, strain sdh2, stronger effect = lower value 0.998 | locus YLR027C, strain aat2, stronger effect = lower value 0.993 | locus YLR039C, strain RIC1, stronger effect = lower value 1.03 | locus YLR058C, strain SHM2, stronger effect = lower value 1.03 | locus YLR102C, strain apc9, stronger effect = lower value 0.987 | locus YLR113W, strain HOG1, stronger effect = lower value 0.999 | locus YLR221C, strain rsa3, stronger effect = lower value 0.952 | locus YLR258W, strain gsy2, stronger effect = lower value 1.01 | locus YLR262C, strain YPT6 (second series), stronger effect = lower value 0.965 | locus YLR262C, strain YPT6, stronger effect = lower value 1.03 | locus YLR268W, strain sec22, stronger effect = lower value 0.961 | locus YLR320W, strain mms22, stronger effect = lower value 0.951 | locus YLR330W, strain CHS5, stronger effect = lower value 1.03 | locus YLR342W, strain FKS1 (second series), stronger effect = lower value 1.01 | locus YLR342W, strain FKS1, stronger effect = lower value 1 | locus YLR357W, strain rsc2, stronger effect = lower value 1.04 | locus YLR370C, strain arc18, stronger effect = lower value 1 | locus YLR371W, strain rom2, stronger effect = lower value 0.976 | locus YLR384C, strain iki3, stronger effect = lower value 0.992 | locus YLR418C, strain cdc73, stronger effect = lower value 1.03 | locus YML016C, strain PPZ1, stronger effect = lower value 1.02 | locus YML032C, strain rad52, stronger effect = lower value 0.999 | locus YML120C, strain ndi1, stronger effect = lower value 0.95 | locus YML124C, strain tub3, stronger effect = lower value 0.994 | locus YMR058W, strain fet3, stronger effect = lower value 0.983 | locus YMR078C, strain ctf18, stronger effect = lower value 0.989 | locus YMR125W, strain sto1, stronger effect = lower value 0.998 | locus YMR129W, stronger effect = lower value 0.989 | locus YMR205C, strain PFK2, stronger effect = lower value 0.955 | locus YMR223W, strain ubp8, stronger effect = lower value 1.04 | locus YMR231W, strain pep5, stronger effect = lower value 0.971 | locus YMR307W, strain GAS1, stronger effect = lower value 1.06 | locus YNL067W, strain RPL9B, stronger effect = lower value 1.02 | locus YNL071W, strain lat1, stronger effect = lower value 0.958 | locus YNL183C, strain NPR1, stronger effect = lower value 0.949 | locus YNL209W, strain ssb2, stronger effect = lower value 0.978 | locus YNL233W, strain BNI4, stronger effect = lower value 1.02 | locus YNL248C, strain rpa49, stronger effect = lower value 0.995 | locus YNL250W, strain rad50, stronger effect = lower value 1.01 | locus YNL271C, strain bni1, stronger effect = lower value 0.993 | locus YNL298W, strain CLA4, stronger effect = lower value 0.993 | locus YNL307C, strain MCK1, stronger effect = lower value 0.997 | locus YNL322C, strain KRE1 (second series), stronger effect = lower value 0.98 | locus YNL322C, strain KRE1, stronger effect = lower value 1.02 | locus YNR049C, strain mso1, stronger effect = lower value 0.993 | locus YNR052C, strain pop2, stronger effect = lower value 1.01 | locus YOL012C, strain htz1 1.37 | locus YOL147C, strain pex11, stronger effect = lower value 0.99 | locus YOR001W, strain rrp6, stronger effect = lower value 0.935 | locus YOR061W, strain CKA2, stronger effect = lower value 1.02 | locus YOR069W, strain VPS5, stronger effect = lower value 1.01 | locus YOR070C, strain gyp1, stronger effect = lower value 0.994 | locus YOR080W, strain dia2, stronger effect = lower value 0.981 | locus YOR083W, strain WHI5, stronger effect = lower value 0.972 | locus YOR106W, strain vam3, stronger effect = lower value 0.998 | locus YOR136W, strain idh2, stronger effect = lower value 0.982 | locus YOR144C, strain elg1, stronger effect = lower value 0.99 | locus YOR184W, strain ser1, stronger effect = lower value 0.985 | locus YOR231W, strain MKK1, stronger effect = lower value 0.988 | locus YOR265W, strain rbl2, stronger effect = lower value 0.987 | locus YOR270C, strain vph1, stronger effect = lower value 0.981 | locus YOR290C, strain snf2, stronger effect = lower value 1.01 | locus YOR316C, strain cot1, stronger effect = lower value 1 | locus YPL051W, strain arl3, stronger effect = lower value 1.03 | locus YPL055C, strain LGE1, stronger effect = lower value 1.02 | locus YPL078C, strain atp4, stronger effect = lower value 1.03 | locus YPL106C, strain sse1, stronger effect = lower value 0.988 | locus YPL240C, strain hsp82, stronger effect = lower value 0.983 | locus YPL256C, strain CLN2, stronger effect = lower value 1 | locus YPR119W, strain clb2, stronger effect = lower value 0.992 | locus YPR141C, strain kar3, stronger effect = lower value 0.999 | locus YPR163C, strain tif3, stronger effect = lower value 1 | locus YPR167C, strain met16, stronger effect = lower value 1.03 | strain wtn01, stronger effect = lower value 0.962

From PubChem BioAssay AID1159580 (chemical genetic matrix, 2015)
